Inconclusive results are not listed. Calls of active or inactive are those of the source. Calls follow the shape of the dose curve; as a rule, active = well fitted curve in the direction sought with a large enough effect in the signal ratio, with a control signal flat (not every such curve was filed as active); inconclusive = small, poorly fitted or top-dose-only effect, or effect the other way, or a change in a side signal; inactive = no such curve, though single readings can be large or run the other way; the % refers to the signal ratio.
Biological target: Estrogen receptor (Homo sapiens) (UniProt P03372)
Test: qHTS assay for small molecule antagonists of estrogen receptor alpha signaling (AID 588513)
Conditions: ER-alpha-UAS-bla HEK293, beta-lactamase ratio, antagonist mode; series mostly up to 76.9 µM; activity, negative = inhibition: at the top concentration
Excerpt: NIH Chemical Genomics Center [NCGC]
U.S. Environmental Protection Agency [EPA]
National Institutes of Environmental Health Sciences [NIEHS]
National Toxicology Program [NTP]
Estrogen receptor alpha (ER-alpha) is an important member of nuclear hormone receptors. ER-alpha plays important role in breast cancer as well as in other women's health issues. The majority of breast cancers is estrogen receptor (ER) positive and depends on estrogen for growth. There is also growing concern for some of environmental chemicals which may contribute the increasing the incidence of breast cancer. Therefore, it is important to understand the effect of environmental chemicals in ER-alpha signaling pathway.
NCGC Assay Protocol Summary
Using a beta-lactamase reporter-gene under control of the ER response element, a cell-based assay [ER-alpha-UAS-bla GripTiteTM cell-Based Assay from Invitrogen] was used to measure ER-alpha signaling pathway in antagonist mode. ER-alpha-UAS-bla-GripTite HEK 293 cells were used with assay medium containing 2% charcoal/dextran treated FBS, 0.1 mM NEAA and 1 mM sodium pyruvate. Cells were cultured in this assay medium overnight in the flasks before the assay. The assay was performed in clear bottom black Greiner 1536-well plates. 17-beta-estradiol was used as a positive control in the screen. Library compounds were measured for their ability to inhibit the reporter gene activity. Compounds were screened in a titration series in 1536-well format. […] Data was normalized relative to 17-beta-estradiol control (0.5nM, 100%), and DMSO only wells (basal, 0%). Concentration-response titration points for each compound were fitted to the Hill equation yielding concentrations of half-maximal inhibition (IC50) and maximal response (efficacy) values.
qHTS protocol for ER-alpha beta-lactamase assay in antagonist mode
[Step] [Parameter] [Value] [Description]
1. Reagent; 5 uL; 5000 cells/well
2. Incubation; 37 C for 4 hrs
- Dose response, Start 38uM, 1:2 dilutions with duplicates
- Two columns with 38 and 19uM (final) concentration.
5. Agonist (Stimulator); 1uL; 17-beta-estradiol at 0.5nM (final) concentration
6. Incubation; 37 C for 18 hrs
7. Detection reagent; 1 uL of CCF4-dye
8. Incubation; RT for 2 hrs
9. Detection; Fluorescence; Envision plate reader or Acumen plate reader
% is scaled to controls: 0 for no effect and ±100 for the full control effect.

Estrogen receptor (Homo sapiens), sequence (P03372 whole entry, looked up): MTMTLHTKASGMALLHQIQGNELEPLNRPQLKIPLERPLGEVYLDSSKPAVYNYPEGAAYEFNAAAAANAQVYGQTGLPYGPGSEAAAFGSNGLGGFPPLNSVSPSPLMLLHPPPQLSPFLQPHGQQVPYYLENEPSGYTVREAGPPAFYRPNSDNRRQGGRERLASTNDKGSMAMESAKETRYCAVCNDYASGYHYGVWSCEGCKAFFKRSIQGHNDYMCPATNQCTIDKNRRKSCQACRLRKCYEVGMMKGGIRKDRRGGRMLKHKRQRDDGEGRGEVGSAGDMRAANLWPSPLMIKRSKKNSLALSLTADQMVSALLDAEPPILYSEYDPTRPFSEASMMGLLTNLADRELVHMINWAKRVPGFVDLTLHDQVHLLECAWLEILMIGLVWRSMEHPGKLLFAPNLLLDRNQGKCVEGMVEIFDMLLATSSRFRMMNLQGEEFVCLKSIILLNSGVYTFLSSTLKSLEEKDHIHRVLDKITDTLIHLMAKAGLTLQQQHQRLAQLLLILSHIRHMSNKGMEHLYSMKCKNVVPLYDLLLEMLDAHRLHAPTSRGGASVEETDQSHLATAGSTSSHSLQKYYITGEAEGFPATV

Row | SMILES | activity, negative = inhibition | outcome
1 | CC(C)(Oc1ccc(C2CC2(Cl)Cl)cc1)C(=O)O (stereo not given) | -27.2% (inactive) | –
2 | COc1ccc2c(c1)c(CC(=O)O)c(C)n2C(=O)c1ccc(Cl)cc1 | -17.2% (inactive) | –
3 | NCCS(=O)(=O)O | 7.94% (inactive) | –
4 | COc1ccc2[nH]cc(CCNC(C)=O)c2c1 | – | inactive
5 | Nc1c2c(nc3ccccc13)CCCC2 | 48.7% (inactive) | –
6 | Cc1ccc(-c2cc(C(F)(F)F)nn2-c2ccc(S(N)(=O)=O)cc2)cc1 | -24% (inactive) | –
7 | CC(C)C(=O)Nc1ccc([N+](=O)[O-])c(C(F)(F)F)c1 | -5.7% (inactive) | –
8 | Nc1ccn([C@H]2CC[C@@H](CO)O2)c(=O)n1 | – | inactive
9 | Cc1cn([C@H]2C[C@H](N=[N+]=[N-])[C@@H](CO)O2)c(=O)[nH]c1=O | – | inactive
10 | CCOC(=O)C(C)(C)Oc1ccc(Cl)cc1 | -5.01% (inactive) | –
11 | Cn1c(=O)c2[nH]cnc2n(C)c1=O | 7.92% (inactive) | –
12 | NS(=O)(=O)c1cc2c(cc1Cl)NCNS2(=O)=O | – | inactive
13 | CC(C)Cc1ccc(C(C)C(=O)O)cc1 (stereo not given) | -17.7% (inactive) | –
14 | O=c1[nH]cc(F)c(=O)[nH]1 | 9.83% (inactive) | –
15 | N[C@@H](Cc1c[nH]c2ccc(O)cc12)C(=O)O | 17.6% (inactive) | –
